Source: PubChem BioAssay (National Center for Advancing Translational Sciences (NCATS))
Shown are actives, neighbours in structure and some others; about 2.5% of the full set was active somewhere.
APE1 inh: qHTS Assay for Inhibitors of the Human Apurinic/apyrimidinic Endonuclease 1 (APE1) | Potency, µM (highest dose often 65.8 µM), actives largely listed as inhibitors | AID 2517, 2012 | recombinant APE1, TAMRA/BHQ-2 abasic DNA cleavage fluorescence | 350,000 compounds, 0.35% hits; note: nearly all actives have a fitted effect of over 55% in size
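Enzyme (0.75 nM final) and test compound are incubated 15 min at room temperature before adding 50 nM quenched THF abasic-site duplex. Cleavage dequenches TAMRA, followed at 525/598 nm over three reads one minute apart.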
POLB inh: qHTS Assay for Inhibitors of DNA Polymerase Beta; 340,000 compounds, 1.3% hits; Potency, µM (titrated, usually from 114 µM), most hits filed as inhibitors; Pol beta primer extension/strand displacement, fluorescence kinetic
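Preincubation: enzyme (10 nM) with compound, 15 min, RT. Reaction: substrate added to 50 nM final. Reads: 0 and 10 min. Analysis: normalized, Hill fit.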
L3MBTL1 inh: qHTS Assay for the Inhibitors of L3MBTL1 | AlphaScreen L3MBTL1–H3K9me1 peptide binding | Potency, µM (titrated, usually from 57.1 µM), most hits filed as inhibitors | 230,000 compounds, 0.66% hits | AID 485360, 2010; note: nearly all actives have a fitted effect of over 60% in size
Target sequence (Q9Y468 whole entry, looked up): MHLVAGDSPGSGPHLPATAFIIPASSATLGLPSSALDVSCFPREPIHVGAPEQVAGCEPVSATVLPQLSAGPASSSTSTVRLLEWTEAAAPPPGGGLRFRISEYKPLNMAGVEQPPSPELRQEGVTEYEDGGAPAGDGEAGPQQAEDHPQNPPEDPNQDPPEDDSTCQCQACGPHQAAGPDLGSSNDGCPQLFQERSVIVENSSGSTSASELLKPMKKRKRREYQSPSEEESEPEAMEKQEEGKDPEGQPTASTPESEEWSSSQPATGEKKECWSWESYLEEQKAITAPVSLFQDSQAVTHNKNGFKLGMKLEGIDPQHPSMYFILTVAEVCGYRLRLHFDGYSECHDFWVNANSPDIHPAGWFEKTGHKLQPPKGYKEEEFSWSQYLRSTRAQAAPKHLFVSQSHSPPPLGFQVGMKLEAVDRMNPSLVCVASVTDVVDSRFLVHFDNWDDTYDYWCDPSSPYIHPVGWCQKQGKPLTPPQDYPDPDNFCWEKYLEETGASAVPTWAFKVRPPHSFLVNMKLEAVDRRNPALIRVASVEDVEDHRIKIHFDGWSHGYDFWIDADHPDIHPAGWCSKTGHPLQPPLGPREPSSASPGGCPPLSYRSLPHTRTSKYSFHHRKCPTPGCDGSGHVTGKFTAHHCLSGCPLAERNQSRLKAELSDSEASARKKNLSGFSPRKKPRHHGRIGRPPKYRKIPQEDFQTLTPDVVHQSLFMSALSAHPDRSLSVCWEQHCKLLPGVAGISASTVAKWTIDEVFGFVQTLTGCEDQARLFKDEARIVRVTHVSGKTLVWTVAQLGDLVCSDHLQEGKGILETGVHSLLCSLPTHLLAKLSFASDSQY
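L3MBTL1 (50 nM) pre-complexed 30 min with biotinylated H3(1-15)K9me1 peptide (75 nM), then compounds added for 30 min at room temperature; AlphaScreen streptavidin donor/nickel chelate acceptor beads (10 ug/mL final) read after 30 min dark incubation.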
Pol eta inh: qHTS for Inhibitors of Polymerase Eta; DNA polymerase eta (Homo sapiens), Q9Y253; recombinant Pol eta, fluorescent DNA replication assay; Potency, µM (doses to about 114 µM), actives largely listed as inhibitors; 390,000 compounds, 1.2% hits; AID 588591, 2011
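Pol eta at 10 nM preincubated with compounds 15 min at room temperature; reaction started with fluorescent substrate (50 nM final) and read kinetically at 0 and 10 min.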
Pol iota inh: qHTS for Inhibitors of Polymerase Iota. DNA polymerase iota (Homo sapiens), Q9UNA4. Pol iota fluorescent replication assay, 10 min. Potency, µM (series often up to 115 µM), hits mostly inhibitors. 390,000 compounds, 1% hits
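Fluorescent replication assay read twice, at 0 min and 10 min after adding 50 nM (final) substrate. Enzyme (10 nM) and compounds were first incubated 15 min at room temperature; enzyme-free buffer wells were negative controls.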
POLK inh: qHTS for Inhibitors of Polymerase Kappa. purified Pol kappa, fluorescent DNA synthesis assay, 10 min. Potency, µM (titrated, usually from 107 µM), hits mostly inhibitors. 400,000 compounds, 0.53% hits. AID 588579, 2011
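First, compounds were pin-transferred onto 10 nM Pol kappa. After 15 min at room temperature, substrate was added to 50 nM final. Fluorescence was then measured kinetically at 0 and 10 min.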
Numbers stand for hits; . = inactive; ? = inconclusive; / = no result given; [ ] = another dose, or the depositor's remark. Calls come from the whole dose curve; as a rule, active = well fitted curve in the direction sought with a large enough effect; inconclusive = small, poorly fitted or top-dose-only effect, or another doubt; inactive = no such curve, though single readings can be large; an effect the other way counts as inactive or inconclusive.

SMILES | APE1 inh | POLB inh | L3MBTL1 inh | Pol eta inh | Pol iota inh | POLK inh
O=C(NC1CCCC1)C(c1cccnc1)N(C(=O)c1ccco1)c1cccc(F)c1 (configuration not stated) | . | . | / | . | . | .
O=C(c1cc2ncc(Br)cn2n1)N1CCOCC1 | . | . | / | . | . | .
CC[C@@]12C(=O)N(c3ccc(C)cc3)C(=O)N1[C@H](c1ccc(Br)cc1)[C@@H]1C(=O)N(C(C)(C)C)C(=O)[C@@H]12 | . | . | . | . | . | .
CCNc1nc(NCC)n2c(SCC(=O)Nc3ccc(OC)c(OC)c3)nnc2n1 | ? | / | . | ? | . | .
O=C(NN=Cc1c(O)ccc2ccccc12)c1ccc2c(c1)OCO2 | . | / | . | . | . | .
Cc1ccc(-n2nc3c(=O)n(CC(=O)NCc4ccco4)nc(C)c3c2C)cc1 | / | . | / | . | . | .
Cc1ccc(-c2cc(C(=O)Nc3ccccc3C)c3ccccc3n2)o1 | . | 10µM | ? | ? | . | .
Cc1sc2ncnc(N3CCN(Cc4ccccc4)CC3)c2c1-c1ccccc1 | . | . | / | . | 89µM | ?
Cc1ccc(C2CC(=O)Oc3cc4c(cc32)OCO4)cc1 (configuration not stated) | ? | / | / | / | / | 44.7µM
CC1CCN(C2=C(NS(=O)(=O)c3ccccc3)C(=O)c3ccccc3C2=O)CC1 | ? | ? | 11µM | . | ? | .
CC(=O)Nc1cccc(/C(C)=N/Nc2ccc(S(=O)(=O)Nc3ccccc3C(=O)O)cc2[N+](=O)[O-])c1 | / | / | / | 22µM | ? | .
N#CC1=C(S)N(c2ccccc2)C(c2ccc(-c3ccc(Cl)c(Cl)c3)o2)NC1=O (configuration not stated) | . | ? | / | . | ? | .
Nc1ccc(Oc2ncccn2)cc1 | . | . | / | 40µM | ? | .
Cc1ccc2[nH]c(=O)c(CN(CCCO)Cc3nnnn3Cc3ccco3)cc2c1 | / | / | / | / | 79µM | ?
COc1ccccc1-c1cc(=O)c2cccc(OC)c2o1 | . | / | / | / | / | .
O=c1[nH]c2cc3c(cc2cc1CN(Cc1cccs1)Cc1nnnn1Cc1ccco1)OCCO3 | 40µM | 32µM | ? | 18µM | ? | 25µM
O=[N+]([O-])c1c(NCc2ccco2)ccc2nonc12 | . | 3.2µM | . | . | . | .
Cc1ccc2oc3c(c(=O)c2c1)C(c1ccccc1F)N(CCCN1CCOCC1)C3=O (configuration not stated) | / | . | / | . | . | .
CN(Cc1ccco1)c1ncnc2ccc(-c3ccc4c(ccn4C)c3)cc12 | . | / | . | . | ? | .
O=C(Cn1cnnn1)OCC(=O)c1ccc(Cl)s1 | . | 22.4µM | . | 14.1µM | ? | ?
O=C(OCCCOC(=O)c1ccc(O)cc1)c1ccc(O)cc1 | . | ? | / | . | . | .
CCCCCCCCCCCCCCCCOCCOCCOCCOCCOCCOCCOCCOCCOCCOCCOCCOCCOCCOCCOCCOCCOCCOCCOCCOCCO | / | / | / | / | / | .[19.4 µM]
Cc1ccc(CN2CC(C(=O)Nc3nnc(SCc4c(Cl)cccc4Cl)s3)CC2=O)cc1 (configuration not stated) | ? | 13µM | . | ? | ? | .
CCCC1=C/C(=C/c2ccc(-c3ccccc3OC)o2)C(=O)O1 | . | ? | . | 25µM | ? | .
O=C(CCc1nc2sc3c(c2c(=O)[nH]1)CCCC3)Nc1cccc(Cl)c1 | . | / | . | 13µM | 79µM | .
SMILES | APE1 inh | POLB inh | L3MBTL1 inh | Pol eta inh | Pol iota inh | POLK inh
CCS(=O)(=O)c1ccc2oc(Nc3cccc(OC)c3)nc2c1 | . | 35µM | . | . | . | .
Cc1cc(O)c2c(c1O)C(=O)[C@]13C(=C2O)C(=O)[C@@H]2[C@@H](O)[C@H]1[C@@H]1[C@H](O)[C@H]3C(=O)C3=C(O)c4c(O)cc(C)c(O)c4C(=O)[C@]312 | 9.5µM | / | 4.5µM | 5.6µM | 3.2µM | 3.5µM
O=C(CCS(=O)(=O)c1ccccc1)Nc1ccc(-c2nc3ccccc3s2)c(O)c1 | . | . | . | . | . | .
NC(=S)N/N=C/c1coc2c(ccc3ccccc32)c1=O | . | . | . | ? | ? | .
Cc1ccc(NC2c3ncccc3C(=O)N2c2ccccc2C)cc1C (configuration not stated) | . | . | ? | . | 56µM | .
COC1=C(OC)C(=O)c2ccccc2C1=O | . | 28.2µM | / | ? | 22.4µM | .
O=C(O)CN1C(=O)/C(=C\c2ccccc2OCc2ccccc2)SC1=S | / | / | / | 79µM | / | /
COc1ccc(CNC(=O)c2cnc(N(C)C)nc2)cc1 | / | . | / | / | . | .
COC(=O)c1ccc(CC(=O)c2c(C)cc(O)cc2O)o1 | ? | ? | ? | ? | ? | 25µM
CC(/C=C1\SC(=S)N(NC(=O)c2ccc(C)cc2)C1=O)=C\c1ccccc1 | . | . | . | . | . | .
COc1ccccc1NC(=O)Cn1cc(S(=O)(=O)Cc2ccccc2)c2ccccc21 | / | ? | / | 79.4µM | . | .
COc1ccc(/C=C(\C#N)c2nc(-c3ccc(Cl)c(Cl)c3)cs2)cc1OC | / | . | / | . | . | .
CCOc1ccccc1C(=O)Nc1nc2c(s1)CC(C)CC2 (configuration not stated) | / | . | / | . | . | .
CCCC1OC2C[C@@H]3[C@H]4CCC5=CC(=O)C=C[C@]5(C)[C@H]4C(O)C[C@]3(C)[C@]2(C(=O)CO)O1 (some centres not stated) | / | / | / | / | . | .
O=C1c2ccsc2SCCN1Cc1c(Cl)cccc1Cl | ? | . | / | . | . | .
O=C(N/N=C/c1cccnc1)c1ccc(NC(=O)c2cccc(Cl)c2)cc1 | . | 8.9µM | / | ? | ? | .
CC(=O)N1CCc2cc(S(=O)(=O)CCC(=O)NCCc3ccc(C)cc3)ccc21 | . | . | / | . | . | .
CC1=C(c2ccc(C)cc2)S(=O)(=O)N=C1N1CCN(c2ccccc2)CC1 | / | . | / | . | . | .
